Laboratory results as given in the emibetuzumab library of Makowski et al. (2022).
The list shows a part of the results. The hit rate among all sequences tested is not known here.

B1: VH:VL chains; a variant is named by its letters at X, in order (parent)
chain 1: QVQLVQSGAEVKKPGASVKVSCKASGYTFTDYXMHWVRQAPGQGLEWMGXVNPNXXXTTYNQKFEGRVTMTTDTSTSTAYMELRSLRSDDTAVYYCARXNXLDXWGQGTTVTVSS
chain 2: DIQMTQSPSSLSASVGDRVTITCSVSSSVSSIYLHWYQQKPGKAPKLLIYSTSNLASGVPSRFSGSGSGTDFTLTISSLQPEDFATYYCQVYSGYPLTFGGGTKVEIK

Variants of: B1
Assay: yeast display scFab, FACS + sequencing
Conditions: with MET
Outline: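 Heavy-chain CDR mutant scFab yeast surface library, enriched by two magnetic rounds on HGFR-Fc-coated Protein A beads and then by FACS. Cells were labelled with 1 nM HGFR-Fc in PBSB with 1% milk and anti-Myc for 3 h at room temperature, and the top 50% antigen-positive cells were gated. Round-3 sorted and input populations were deep sequenced in two replicates. Antigen binding call: positive if a sequence occurred in both antigen-positive samples, negative if it occurred only in input.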

Q: How did the antigen binding call turn out when FRRGGAAS was run?
A: The antigen binding call was “binds”.

Q: Which antigen binding call does the source give for VRRTSAAS here?
A: The antigen binding call was “no binding”.

Q: Which antigen binding call does the source give for YRRGGAAS here?
A: Its antigen binding call is “binds”.

Q: How did the antigen binding call turn out when VRRGGAAS was run?
A: The antigen binding call was “binds”.

Q: How did the antigen binding call turn out when VKGAGAAS was run?
A: Its antigen binding call is “no binding”.

Q: Which antigen binding call does the source give for DEGGTAGA here?
A: Its antigen binding call is “no binding”.

Q: Which antigen binding call does the source give for YRRRGSLV here?
A: Its antigen binding call is “binds”.

Q: With YRRRGYLV as the variant, how does the antigen binding call read?
A: Its antigen binding call is “no binding”.

Q: How did the antigen binding call turn out when YRRRGSVV was run?
A: The antigen binding call was “binds”.

Q: With FGRRGAGV as the variant, how does the antigen binding call read?
A: Its antigen binding call is “no binding”.

Q: YRRGGSWV was tested. Which antigen binding call did it give?
A: The antigen binding call was “binds”.

Q: FRRRGSLV was tested. Which antigen binding call did it give?
A: Its antigen binding call is “binds”.

Q: Which antigen binding call does the source give for YGETGFWY here?
A: Its antigen binding call is “no binding”.

Q: Which antigen binding call does the source give for DKTKSDWV here?
A: The antigen binding call was “no binding”.

Q: For VAREGDLA, which antigen binding call is on record?
A: The antigen binding call was “no binding”.

Q: Which antigen binding call does the source give for AARADDVY here?
A: Its antigen binding call is “no binding”.

Q: With YRRGGAWV as the variant, how does the antigen binding call read?
A: Its antigen binding call is “binds”.

Q: For YRRRGAWV, which antigen binding call is on record?
A: The antigen binding call was “binds”.

Q: YRRRGSWV was tested. Which antigen binding call did it give?
A: The antigen binding call was “binds”.

Q: With VRGAGSWV as the variant, how does the antigen binding call read?
A: Its antigen binding call is “no binding”.

Q: How did the antigen binding call turn out when VTEEGSWV was run?
A: The antigen binding call was “no binding”.

Q: With VRRGGAWV as the variant, how does the antigen binding call read?
A: The antigen binding call was “no binding”.

Q: How did the antigen binding call turn out when VRRRGSWV was run?
A: Its antigen binding call is “binds”.

Q: How did the antigen binding call turn out when DEGKDDVA was run?
A: The antigen binding call was “no binding”.

Q: For DTGGGDAY, which antigen binding call is on record?
A: The antigen binding call was “no binding”.

Q: For DTTEASLV, which antigen binding call is on record?
A: Its antigen binding call is “no binding”.

Q: For DRGRDDVA, which antigen binding call is on record?
A: Its antigen binding call is “no binding”.

Q: How did the antigen binding call turn out when FRGRDSVA was run?
A: Its antigen binding call is “binds”.

Q: For FRGRDFVA, which antigen binding call is on record?
A: The antigen binding call was “no binding”.

Q: Which antigen binding call does the source give for FRGRSSVA here?
A: The antigen binding call was “binds”.

Q: With DTGTSDLY as the variant, how does the antigen binding call read?
A: Its antigen binding call is “no binding”.

Q: How did the antigen binding call turn out when FARAGDWV was run?
A: The antigen binding call was “no binding”.

Q: How did the antigen binding call turn out when FRAGDAGV was run?
A: Its antigen binding call is “binds”.

Q: With FEATAAGS as the variant, how does the antigen binding call read?
A: Its antigen binding call is “no binding”.

Q: How did the antigen binding call turn out when FRARGAGV was run?
A: Its antigen binding call is “binds”.

Q: How did the antigen binding call turn out when FEAGDDGV was run?
A: Its antigen binding call is “no binding”.

Q: Which antigen binding call does the source give for FRARGAGS here?
A: Its antigen binding call is “binds”.

Q: For FRAGGVGV, which antigen binding call is on record?
A: Its antigen binding call is “no binding”.

Q: FRAGGAGV was tested. Which antigen binding call did it give?
A: Its antigen binding call is “binds”.

Q: With VRAGDAGV as the variant, how does the antigen binding call read?
A: Its antigen binding call is “no binding”.

Q: VKGRADWV was tested. Which antigen binding call did it give?
A: Its antigen binding call is “no binding”.

Q: How did the antigen binding call turn out when FRAGGSSV was run?
A: Its antigen binding call is “binds”.

Q: YRGRTAAY was tested. Which antigen binding call did it give?
A: Its antigen binding call is “binds”.

Q: For YRGRSAGY, which antigen binding call is on record?
A: The antigen binding call was “binds”.

Q: Which antigen binding call does the source give for YRGRTAAF here?
A: Its antigen binding call is “binds”.

Q: For YRERAAGY, which antigen binding call is on record?
A: Its antigen binding call is “binds”.

Q: With SAGRSDLV chain 1 R67H as the variant, how does the antigen binding call read?
A: Its antigen binding call is “no binding”.

Q: For SEARSDWV, which antigen binding call is on record?
A: The antigen binding call was “no binding”.

Q: Which antigen binding call does the source give for AARADAGA here?
A: The antigen binding call was “no binding”.

Q: YGKRDASY was tested. Which antigen binding call did it give?
A: Its antigen binding call is “no binding”.

Q: For FKGRSASY, which antigen binding call is on record?
A: Its antigen binding call is “no binding”.

Q: How did the antigen binding call turn out when YRTRDAGY was run?
A: Its antigen binding call is “binds”.

Q: Which antigen binding call does the source give for YTKETAAD here?
A: Its antigen binding call is “no binding”.

Q: YRGRSASY was tested. Which antigen binding call did it give?
A: Its antigen binding call is “binds”.

Q: For YRGRTAAD, which antigen binding call is on record?
A: The antigen binding call was “binds”.

Q: With YRTRDDLY as the variant, how does the antigen binding call read?
A: The antigen binding call was “no binding”.

Q: With YRGRSAAY as the variant, how does the antigen binding call read?
A: Its antigen binding call is “binds”.

Q: For DKGGAVWT, which antigen binding call is on record?
A: Its antigen binding call is “no binding”.

Q: SEARSSSA was tested. Which antigen binding call did it give?
A: Its antigen binding call is “no binding”.

Q: Which antigen binding call does the source give for DTTKGDVV here?
A: The antigen binding call was “no binding”.

Q: With DEGGTSSA as the variant, how does the antigen binding call read?
A: The antigen binding call was “no binding”.

Q: For DTTRADVD, which antigen binding call is on record?
A: Its antigen binding call is “no binding”.

Q: For DTTKSSSS, which antigen binding call is on record?
A: Its antigen binding call is “no binding”.

Q: Which antigen binding call does the source give for DRGGDSLD here?
A: The antigen binding call was “no binding”.

Q: For DRGGDDGS, which antigen binding call is on record?
A: Its antigen binding call is “no binding”.

Q: For DRTGDSSS, which antigen binding call is on record?
A: The antigen binding call was “binds”.

Q: With DATGGSSS as the variant, how does the antigen binding call read?
A: Its antigen binding call is “no binding”.

Q: For DRGGDSSS, which antigen binding call is on record?
A: The antigen binding call was “binds”.

Q: How did the antigen binding call turn out when DKGGSDVV was run?
A: The antigen binding call was “no binding”.

Q: For STRGADAV, which antigen binding call is on record?
A: The antigen binding call was “no binding”.

Q: With DKEEADGV as the variant, how does the antigen binding call read?
A: The antigen binding call was “no binding”.

Q: With VATGDSLV as the variant, how does the antigen binding call read?
A: Its antigen binding call is “no binding”.

Q: For FRAGSAVV, which antigen binding call is on record?
A: The antigen binding call was “binds”.

Q: Which antigen binding call does the source give for FRTGDSLV here?
A: The antigen binding call was “binds”.

Q: How did the antigen binding call turn out when FRAGGAWV was run?
A: Its antigen binding call is “binds”.

Q: How did the antigen binding call turn out when FRTGDAWV was run?
A: Its antigen binding call is “binds”.

Q: FRTGDDLV was tested. Which antigen binding call did it give?
A: Its antigen binding call is “no binding”.

Q: For FRTGDDWV, which antigen binding call is on record?
A: Its antigen binding call is “no binding”.

Q: For SKTKSDVV, which antigen binding call is on record?
A: Its antigen binding call is “no binding”.

Q: Which antigen binding call does the source give for SAREGSSA here?
A: The antigen binding call was “no binding”.

Q: For DEARGAGD, which antigen binding call is on record?
A: Its antigen binding call is “no binding”.

Q: How did the antigen binding call turn out when FRRGGAWV was run?
A: The antigen binding call was “binds”.

Q: Which antigen binding call does the source give for FRTKGAWV here?
A: The antigen binding call was “binds”.

Q: For FRRGGAVV, which antigen binding call is on record?
A: The antigen binding call was “binds”.

Q: How did the antigen binding call turn out when FATKGAWV was run?
A: Its antigen binding call is “no binding”.

Q: With FRGRDVVV as the variant, how does the antigen binding call read?
A: Its antigen binding call is “no binding”.

Q: How did the antigen binding call turn out when AARETVGA was run?
A: The antigen binding call was “no binding”.

Q: STAESDLD was tested. Which antigen binding call did it give?
A: Its antigen binding call is “no binding”.

Q: With YAGRGFGF as the variant, how does the antigen binding call read?
A: Its antigen binding call is “no binding”.

Q: For YRGRGFGF, which antigen binding call is on record?
A: Its antigen binding call is “binds”.

Q: For YAAAAFGY, which antigen binding call is on record?
A: Its antigen binding call is “no binding”.

Q: For YRGRGFGS, which antigen binding call is on record?
A: The antigen binding call was “binds”.

Q: With YAGRSFGS as the variant, how does the antigen binding call read?
A: Its antigen binding call is “no binding”.

Q: Which antigen binding call does the source give for YRGRGFAS here?
A: Its antigen binding call is “binds”.

Q: With YRGRGFGY as the variant, how does the antigen binding call read?
A: Its antigen binding call is “binds”.

Q: Which antigen binding call does the source give for DAGGGAVV here?
A: Its antigen binding call is “no binding”.

Q: For YATGDDVA, which antigen binding call is on record?
A: Its antigen binding call is “no binding”.

Q: With DGGGNDLV as the variant, how does the antigen binding call read?
A: Its antigen binding call is “no binding”.

Q: For VATRGYLV, which antigen binding call is on record?
A: Its antigen binding call is “no binding”.

Q: AARADDVD was tested. Which antigen binding call did it give?
A: Its antigen binding call is “no binding”.

Q: For YRGKGFGS, which antigen binding call is on record?
A: Its antigen binding call is “binds”.

Q: With YRGRGVGF as the variant, how does the antigen binding call read?
A: The antigen binding call was “binds”.

Q: For SRGKSFGS, which antigen binding call is on record?
A: Its antigen binding call is “no binding”.

Q: How did the antigen binding call turn out when DEGKGFGS was run?
A: Its antigen binding call is “no binding”.

Q: With YAKEGDGV as the variant, how does the antigen binding call read?
A: Its antigen binding call is “no binding”.

Q: How did the antigen binding call turn out when VGKGDDAA was run?
A: The antigen binding call was “no binding”.
